Measured values as given in PubChem BioAssay (NCATS).
Calls of active or inactive are those of the source. How the calls were made is not given here.

system: HIV-1 nucleocapsid protein NCp7 (binding to TG oligonucleotide); test: HIV Nucleocapsid (AID 346); details: HIV-1 NC / fluorescein-TGTGTGTG probe, fluorescence polarization;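 further: potency is for inhibitors that block NC binding and lower polarization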
Outline: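 Fluorescence polarization binding of 100 nM HIV-1 NC to 10 nM fluorescein-labelled TG4xF oligonucleotide. Buffer was Hepes pH 7.5 with 250mM NaCl, 1uM ZnCl2, TCEP and 2-mercaptoethanol. Compounds were incubated 1 hr at room temperature before the read.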
Potency means the concentration at half of the fitted maximal effect.

Structure (SMILES)	Potency
CS(=O)(=O)N1CCC[C@@]2(CCN(C(=O)Nc3cccc(C#N)c3)C2)C1	> 20 µM (inactive)
O=c1c(-c2ccc(F)cc2)nc2cnc(N3CCOCC3)nc2n1C[C@H]1CCCO1	> 20 µM (inactive)
COCC(=O)N1CCC[C@@]2(CCN(Cc3nccs3)C2)C1	> 20 µM (inactive)
CN(C)c1ncc2nc(CCc3ccccc3)c(=O)n(-c3ccccc3)c2n1	> 20 µM (inactive)
O=C(c1csnn1)N1CCC2(CC1)CCN(c1ncccn1)CC2	> 20 µM (inactive)
N#Cc1ccc(CN2CC3(CCN(C(=O)c4ccncc4)CC3)C2)cc1	> 20 µM (inactive)
COc1cccc(-c2nccc(NCc3cccc(C)c3)n2)c1	> 20 µM (inactive)
c1ccc(-c2cccc(N3CC[C@@]4(CCCNC4)C3)c2)cc1	> 20 µM (inactive)
O=C(c1cc(C(F)(F)F)cc(C(F)(F)F)c1)N1CCC2(CCN(Cc3ccncc3)CC2)CC1	> 20 µM (inactive)
O=C(c1ccco1)N1CCC2(CC1)CCN(c1cccc(-c3ccccc3)c1)CC2	> 20 µM (inactive)
CN1CCN(c2ncc3nc(CCc4ccccc4)c(=O)n(Cc4ccc(F)cc4)c3n2)CC1	> 20 µM (inactive)
COc1ccc(-c2nc3cncnc3n(-c3ccccc3)c2=O)cc1	> 20 µM (inactive)
CC(=O)NCCNc1cc(-c2ccccc2C)ncn1	> 20 µM (inactive)
COc1ncc2nc(-c3ccc(F)cc3)c(=O)n(C[C@H]3CCCO3)c2n1	> 20 µM (inactive)
FC(F)(F)c1ccccc1-c1cncnc1NCCN1CCOCC1	> 20 µM (inactive)
CS(=O)(=O)Nc1cccc(-c2cc(Nc3ccccc3)ncn2)c1	> 20 µM (inactive)
O=c1c(-c2cc(F)cc(F)c2)nc2cnc(N3CCOCC3)nc2n1-c1ccccc1	> 4 µM (inactive)
COc1ccc(CNc2ncnc3ccc(-c4ccc5c(c4)OCO5)cc23)c(OC)c1	> 20 µM (inactive)
Cc1ccccc1-c1cc(Nc2ccccc2)ncn1	> 20 µM (inactive)
O=c1c(-c2ccc(F)cc2)nc2cnc(N3CCNCC3)nc2n1-c1ccccc1	> 20 µM (inactive)

Structure (SMILES)	Potency
COc1ccc(-c2nc3cnc(N(C)C)nc3n(C)c2=O)cc1	> 4 µM (inactive)
N#Cc1cccc(NC(=O)N2CC3(CCN(C(=O)c4cccc(F)c4)CC3)C2)c1	> 20 µM (inactive)
c1ccc2c(NC3CC3)nc(-c3ccoc3)nc2c1	> 20 µM (inactive)
O=c1c(CCc2ccccc2)nc2cnc(N3CCOCC3)nc2n1Cc1cccs1	> 20 µM (inactive)
O=C(c1csnn1)N1CCC2(CCN(Cc3cc(C(F)(F)F)cc(C(F)(F)F)c3)CC2)CC1	> 20 µM (inactive)
COCCNc1ncnc2ccc(-c3cccc(OC)c3)cc12	> 20 µM (inactive)
COc1ccc(-c2nc3cnc(N4CCN(C)CC4)nc3n(C)c2=O)cc1	> 20 µM (inactive)
CC(C)CN1CC[C@@]2(CCCN(S(=O)(=O)c3ccccc3)C2)C1	> 20 µM (inactive)
O=c1cnc2cnc(N3CCOCC3)nc2n1C1CC1	> 20 µM (inactive)
COc1ccccc1CN1CCCC2(CCN(C(=O)c3ccncc3)CC2)C1	> 20 µM (inactive)
CN(Cc1ccco1)c1cc(-c2cccnc2)ncn1	> 20 µM (inactive)
Cc1noc(C)c1-c1cc(N(C)C)ncn1	> 20 µM (inactive)
Cn1c(=O)c(-c2ccc(Cl)cc2)nc2cnc(N3CCOCC3)nc21	> 20 µM (inactive)
CC(=O)NCCNc1ncnc2ccc(-c3ccc4c(c3)OCO4)cc12	> 20 µM (inactive)
Cn1cc(-c2nc3cnc(N4CCNCC4)nc3n(Cc3ccc(F)cc3)c2=O)c2ccccc21	20.8 µM (inactive)
Cc1cccc(CNc2ncnc3ccc(-c4cccc(C#N)c4)cc23)c1	> 20 µM (inactive)
Cc1nc2cnc(Nc3ccccc3)nc2n(Cc2cccs2)c1=O	> 20 µM (inactive)
c1nc(N2CCOCC2)c2cc(-c3ccoc3)ccc2n1	> 20 µM (inactive)
Cc1cccc(CNc2cc(-c3ccccc3Cl)ncn2)c1	> 20 µM (inactive)
Cn1c(=O)c(-c2cc(F)cc(F)c2)nc2cnc(Nc3ccccc3)nc21	> 20 µM (inactive)
